# Columns and labels:
# Test in all cases: DAPPL (digital affinity profiling via proximity ligation, sequencing); 10 mM Tris-HCl pH 7.5, 50 mM NaCl, 1 mM DTT, 4% glycerol, room temperature, 30 min; GST-TFs on glutathione beads, 16-mer random dsDNA library, 0.1% formaldehyde crosslink after washing; high values mean tight binding
# [1] = target: T1, FLI1 (Homo sapiens, UniProt Q01543 1-452); details: protein: recombinant; tags: N-terminal GST; dsDNA, one strand shown
# T1 sequence: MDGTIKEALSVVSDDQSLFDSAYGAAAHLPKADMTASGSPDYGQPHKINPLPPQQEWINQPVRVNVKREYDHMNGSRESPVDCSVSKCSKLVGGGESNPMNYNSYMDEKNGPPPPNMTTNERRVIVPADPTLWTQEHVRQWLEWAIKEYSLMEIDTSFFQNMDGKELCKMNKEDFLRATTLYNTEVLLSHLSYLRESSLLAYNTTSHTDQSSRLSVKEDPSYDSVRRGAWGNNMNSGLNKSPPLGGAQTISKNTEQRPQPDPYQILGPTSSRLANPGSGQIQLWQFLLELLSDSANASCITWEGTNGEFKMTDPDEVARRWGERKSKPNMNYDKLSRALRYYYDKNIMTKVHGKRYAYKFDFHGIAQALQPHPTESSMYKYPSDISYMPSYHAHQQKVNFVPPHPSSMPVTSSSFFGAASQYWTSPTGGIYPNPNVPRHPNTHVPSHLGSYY
# In short: (§1)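 Human transcription factors carrying a GST fusion were produced in yeast, bound to glutathione beads, tagged with DNA barcodes and pooled together with a tag-only sample. Each pool was held with 200 nmole of a random double-stranded 16-mer DNA library in Tris/NaCl/DTT/glycerol buffer for 30 min at room temperature, then washed, crosslinked in 0.1% formaldehyde, proximity-ligated with BsaI/T4 ligase (1 h, 37 °C), PCR-amplified and sequenced on an Illumina NextSeq500. Binding signal is the read frequency of each hexamer for a given factor divided by its frequency in the tag-only sample.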
# [2] = target: T2, ELK1 (Homo sapiens, UniProt P19419 1-428); details: protein: recombinant; tags: N-terminal GST; dsDNA, one strand shown
# T2 sequence: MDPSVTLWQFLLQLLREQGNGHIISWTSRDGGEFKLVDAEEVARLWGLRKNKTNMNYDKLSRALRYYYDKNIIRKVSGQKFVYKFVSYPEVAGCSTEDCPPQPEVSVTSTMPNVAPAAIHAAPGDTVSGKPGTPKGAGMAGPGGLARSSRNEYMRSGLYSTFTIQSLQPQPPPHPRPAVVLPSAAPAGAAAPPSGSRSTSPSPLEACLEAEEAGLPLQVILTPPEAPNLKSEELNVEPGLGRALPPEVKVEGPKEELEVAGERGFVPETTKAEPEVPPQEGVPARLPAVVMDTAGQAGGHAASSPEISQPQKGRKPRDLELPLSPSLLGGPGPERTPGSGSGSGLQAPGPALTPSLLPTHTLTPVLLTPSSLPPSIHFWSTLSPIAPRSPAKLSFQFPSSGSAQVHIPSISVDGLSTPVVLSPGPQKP
# In short: as §1
# [3] = target: T3, GABPA (Homo sapiens, UniProt Q06546 1-454); details: protein: recombinant; tags: N-terminal GST; dsDNA, one strand shown
# T3 sequence: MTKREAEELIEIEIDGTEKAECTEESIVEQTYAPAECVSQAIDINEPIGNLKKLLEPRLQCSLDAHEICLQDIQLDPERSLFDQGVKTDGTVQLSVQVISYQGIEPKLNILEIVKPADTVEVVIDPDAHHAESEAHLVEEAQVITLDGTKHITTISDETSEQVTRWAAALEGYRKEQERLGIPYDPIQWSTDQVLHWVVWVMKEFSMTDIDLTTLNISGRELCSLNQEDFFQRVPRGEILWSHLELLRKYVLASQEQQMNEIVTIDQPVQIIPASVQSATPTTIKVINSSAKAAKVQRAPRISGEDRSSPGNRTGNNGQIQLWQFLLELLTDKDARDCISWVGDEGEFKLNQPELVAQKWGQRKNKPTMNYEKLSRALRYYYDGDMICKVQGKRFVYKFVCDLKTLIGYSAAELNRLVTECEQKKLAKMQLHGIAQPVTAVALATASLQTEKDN
# In short: as §1
# [4] = target: T4, ERG (Homo sapiens, UniProt P11308 1-479); details: protein: recombinant; tags: N-terminal GST; dsDNA, one strand shown
# T4 sequence: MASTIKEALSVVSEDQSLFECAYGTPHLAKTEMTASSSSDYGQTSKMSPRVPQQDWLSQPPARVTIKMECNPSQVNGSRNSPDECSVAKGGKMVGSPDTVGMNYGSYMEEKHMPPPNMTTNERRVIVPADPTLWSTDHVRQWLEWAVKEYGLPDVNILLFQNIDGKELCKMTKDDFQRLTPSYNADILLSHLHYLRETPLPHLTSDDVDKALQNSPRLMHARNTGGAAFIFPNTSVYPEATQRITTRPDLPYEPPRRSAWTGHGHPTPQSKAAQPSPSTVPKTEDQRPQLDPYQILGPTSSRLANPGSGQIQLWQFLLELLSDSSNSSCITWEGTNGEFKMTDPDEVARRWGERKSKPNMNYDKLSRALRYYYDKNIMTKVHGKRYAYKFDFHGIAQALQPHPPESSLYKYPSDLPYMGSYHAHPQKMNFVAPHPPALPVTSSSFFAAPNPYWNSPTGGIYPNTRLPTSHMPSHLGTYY
# In short: as §1
# [5] = target: ELF1 (Homo sapiens, UniProt P32519 1-619); details: protein: recombinant; tags: N-terminal GST; dsDNA, one strand shown
# In short: as §1
# [6] = target: T5, EHF (Homo sapiens, UniProt Q9NZC4 1-300); details: protein: recombinant; tags: N-terminal GST; dsDNA, one strand shown
# T5 sequence: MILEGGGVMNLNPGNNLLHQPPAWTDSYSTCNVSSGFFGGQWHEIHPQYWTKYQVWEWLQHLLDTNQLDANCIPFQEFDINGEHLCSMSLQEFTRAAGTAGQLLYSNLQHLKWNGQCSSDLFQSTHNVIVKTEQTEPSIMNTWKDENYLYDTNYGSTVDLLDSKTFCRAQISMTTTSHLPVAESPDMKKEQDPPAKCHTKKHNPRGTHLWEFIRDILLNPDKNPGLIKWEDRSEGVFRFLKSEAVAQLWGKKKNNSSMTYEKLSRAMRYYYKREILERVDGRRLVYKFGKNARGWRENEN
# In short: as §1
# [7] = target: SPI1 (Homo sapiens, UniProt P17947 1-270); details: protein: recombinant; tags: N-terminal GST; dsDNA, one strand shown
# In short: as §1
# [8] = target: SPIB (Homo sapiens, UniProt Q01892 1-262); details: protein: recombinant; tags: N-terminal GST; dsDNA, one strand shown
# In short: as §1
# [9] = target: T6, ELK3 (Homo sapiens, UniProt P41970 1-407); details: protein: recombinant; tags: N-terminal GST; dsDNA, one strand shown
# T6 sequence: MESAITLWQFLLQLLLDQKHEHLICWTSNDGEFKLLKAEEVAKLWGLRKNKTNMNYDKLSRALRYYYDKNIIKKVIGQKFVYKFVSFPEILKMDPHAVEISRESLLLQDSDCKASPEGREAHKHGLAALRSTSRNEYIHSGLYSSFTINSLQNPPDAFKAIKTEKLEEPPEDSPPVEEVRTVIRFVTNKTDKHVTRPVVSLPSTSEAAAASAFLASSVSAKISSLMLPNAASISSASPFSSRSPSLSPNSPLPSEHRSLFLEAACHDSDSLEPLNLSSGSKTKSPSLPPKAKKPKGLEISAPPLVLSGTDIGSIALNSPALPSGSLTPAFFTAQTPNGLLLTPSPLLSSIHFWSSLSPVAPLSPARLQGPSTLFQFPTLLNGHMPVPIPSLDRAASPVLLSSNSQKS
# In short: as §1
# [10] = target: T7, FEV (Homo sapiens, UniProt Q99581 1-238); details: protein: recombinant; tags: N-terminal GST; dsDNA, one strand shown
# T7 sequence: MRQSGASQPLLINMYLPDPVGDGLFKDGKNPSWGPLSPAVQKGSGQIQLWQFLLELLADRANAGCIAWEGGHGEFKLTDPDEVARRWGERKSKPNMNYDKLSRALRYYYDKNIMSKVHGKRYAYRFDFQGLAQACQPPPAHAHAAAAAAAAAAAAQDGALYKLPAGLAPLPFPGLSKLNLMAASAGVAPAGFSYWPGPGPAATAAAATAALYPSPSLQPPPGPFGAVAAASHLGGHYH
# In short: as §1
# [11] = target: ETV5 (Homo sapiens, UniProt P41161 1-510); details: protein: recombinant; tags: N-terminal GST; dsDNA, one strand shown
# In short: as §1
# [12] = target: HSF1 (Homo sapiens, UniProt Q00613 1-529); details: protein: recombinant; tags: N-terminal GST; chain copies: 3; dsDNA, one strand shown
# In short: as §1
# [13] = target: T8, SPIC (Homo sapiens, UniProt Q8N5J4 1-248); details: protein: recombinant; tags: N-terminal GST; dsDNA, one strand shown
# T8 sequence: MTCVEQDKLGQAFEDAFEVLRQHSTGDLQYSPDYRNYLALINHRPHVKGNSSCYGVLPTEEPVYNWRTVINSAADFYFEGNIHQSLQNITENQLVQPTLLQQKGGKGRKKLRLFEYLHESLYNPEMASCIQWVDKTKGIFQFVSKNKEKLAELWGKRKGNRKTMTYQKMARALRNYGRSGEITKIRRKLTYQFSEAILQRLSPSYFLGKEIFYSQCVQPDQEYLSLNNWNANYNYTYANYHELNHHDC
# In short: as §1
# [14] = target: ELF4 (Homo sapiens, UniProt Q99607 1-663); details: protein: recombinant; tags: N-terminal GST; dsDNA, one strand shown
# In short: as §1
# [15] = target: T9, ELK4 (Homo sapiens, UniProt P28324-2 1-405); details: protein: recombinant; tags: N-terminal GST; dsDNA, one strand shown
# T9 sequence: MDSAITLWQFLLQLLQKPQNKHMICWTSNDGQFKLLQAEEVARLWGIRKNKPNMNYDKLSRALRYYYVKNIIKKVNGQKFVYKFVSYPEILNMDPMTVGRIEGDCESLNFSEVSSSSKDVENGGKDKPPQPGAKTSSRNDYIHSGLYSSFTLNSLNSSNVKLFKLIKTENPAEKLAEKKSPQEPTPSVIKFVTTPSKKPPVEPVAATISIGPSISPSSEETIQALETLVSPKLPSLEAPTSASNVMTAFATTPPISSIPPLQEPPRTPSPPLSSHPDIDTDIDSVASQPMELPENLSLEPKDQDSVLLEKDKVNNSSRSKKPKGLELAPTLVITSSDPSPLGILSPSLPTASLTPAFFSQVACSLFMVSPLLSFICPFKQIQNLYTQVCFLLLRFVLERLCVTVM
# In short: as §1
# [16] = target: T10, ETV2 (Homo sapiens, UniProt O00321 1-342); details: protein: recombinant; tags: N-terminal GST; dsDNA, one strand shown
# T10 sequence: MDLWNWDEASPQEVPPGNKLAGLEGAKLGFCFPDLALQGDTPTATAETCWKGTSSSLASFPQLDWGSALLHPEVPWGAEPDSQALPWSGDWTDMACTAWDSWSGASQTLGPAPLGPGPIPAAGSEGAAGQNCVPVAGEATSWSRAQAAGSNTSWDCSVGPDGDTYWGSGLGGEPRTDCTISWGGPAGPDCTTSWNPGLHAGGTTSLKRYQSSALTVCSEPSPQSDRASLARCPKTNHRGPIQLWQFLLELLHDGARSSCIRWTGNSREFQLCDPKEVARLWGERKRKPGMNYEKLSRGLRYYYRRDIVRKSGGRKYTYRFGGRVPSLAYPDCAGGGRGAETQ
# In short: as §1
# [17] = target: T11, ELF3 (Homo sapiens, UniProt P78545 1-371); details: protein: recombinant; tags: N-terminal GST; dsDNA, one strand shown
# T11 sequence: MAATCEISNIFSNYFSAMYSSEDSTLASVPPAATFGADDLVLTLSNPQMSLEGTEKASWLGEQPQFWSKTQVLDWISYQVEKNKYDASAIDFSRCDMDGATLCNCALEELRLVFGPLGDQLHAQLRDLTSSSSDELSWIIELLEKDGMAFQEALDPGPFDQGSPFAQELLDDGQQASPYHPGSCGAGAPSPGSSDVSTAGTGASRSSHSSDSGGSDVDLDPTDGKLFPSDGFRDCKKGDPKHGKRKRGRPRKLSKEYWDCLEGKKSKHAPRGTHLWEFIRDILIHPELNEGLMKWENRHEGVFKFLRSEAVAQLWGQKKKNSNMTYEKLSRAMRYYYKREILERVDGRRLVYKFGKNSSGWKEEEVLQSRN
# In short: as §1
# [18] = target: CRX (Homo sapiens, UniProt O43186 1-299); details: protein: recombinant; tags: N-terminal GST; dsDNA, one strand shown
# In short: as §1
# [19] = target: ETV1 (Homo sapiens, UniProt P50549 1-477); details: protein: recombinant; tags: N-terminal GST; dsDNA, one strand shown
# In short: as §1
# Chain of ELF4 (Q99607 whole entry): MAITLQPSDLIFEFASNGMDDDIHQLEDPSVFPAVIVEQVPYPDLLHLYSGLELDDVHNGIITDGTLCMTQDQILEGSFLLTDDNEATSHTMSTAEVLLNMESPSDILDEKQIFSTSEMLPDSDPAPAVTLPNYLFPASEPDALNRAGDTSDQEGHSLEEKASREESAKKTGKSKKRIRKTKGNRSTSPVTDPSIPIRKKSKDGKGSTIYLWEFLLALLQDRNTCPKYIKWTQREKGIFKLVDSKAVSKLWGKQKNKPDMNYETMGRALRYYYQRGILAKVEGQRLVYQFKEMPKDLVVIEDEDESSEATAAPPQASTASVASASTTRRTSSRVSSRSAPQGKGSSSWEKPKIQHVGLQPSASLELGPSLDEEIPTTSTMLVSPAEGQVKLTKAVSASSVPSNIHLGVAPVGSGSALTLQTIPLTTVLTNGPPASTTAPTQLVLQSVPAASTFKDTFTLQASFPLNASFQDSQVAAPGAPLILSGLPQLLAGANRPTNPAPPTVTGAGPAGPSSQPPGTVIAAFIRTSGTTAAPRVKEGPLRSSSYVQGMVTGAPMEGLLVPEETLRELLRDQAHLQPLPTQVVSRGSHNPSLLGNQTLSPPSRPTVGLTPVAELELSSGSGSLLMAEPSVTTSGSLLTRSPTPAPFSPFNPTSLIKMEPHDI
# Chain of SPIB (Q01892 whole entry): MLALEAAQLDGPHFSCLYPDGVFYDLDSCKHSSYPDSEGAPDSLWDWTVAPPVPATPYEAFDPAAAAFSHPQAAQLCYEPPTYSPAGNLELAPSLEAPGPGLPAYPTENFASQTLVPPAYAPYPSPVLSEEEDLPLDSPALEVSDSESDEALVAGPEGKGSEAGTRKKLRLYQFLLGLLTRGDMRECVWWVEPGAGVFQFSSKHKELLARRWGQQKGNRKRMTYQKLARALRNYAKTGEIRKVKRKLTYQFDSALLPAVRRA
# Chain of ETV5 (P41161 whole entry): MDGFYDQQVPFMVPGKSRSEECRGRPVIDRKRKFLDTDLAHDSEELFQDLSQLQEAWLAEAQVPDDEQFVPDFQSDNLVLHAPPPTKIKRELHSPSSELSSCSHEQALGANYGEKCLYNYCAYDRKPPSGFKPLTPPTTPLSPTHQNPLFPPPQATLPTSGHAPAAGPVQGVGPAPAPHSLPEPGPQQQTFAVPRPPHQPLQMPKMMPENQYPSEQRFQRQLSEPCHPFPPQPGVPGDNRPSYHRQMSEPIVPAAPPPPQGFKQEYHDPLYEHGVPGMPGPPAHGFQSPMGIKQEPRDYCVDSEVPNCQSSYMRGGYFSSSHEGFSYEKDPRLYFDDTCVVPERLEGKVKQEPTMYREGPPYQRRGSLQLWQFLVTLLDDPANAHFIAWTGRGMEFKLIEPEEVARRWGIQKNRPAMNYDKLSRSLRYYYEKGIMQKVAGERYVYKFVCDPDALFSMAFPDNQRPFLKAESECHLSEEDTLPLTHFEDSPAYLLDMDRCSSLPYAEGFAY
# Chain of ETV1 (P50549 whole entry): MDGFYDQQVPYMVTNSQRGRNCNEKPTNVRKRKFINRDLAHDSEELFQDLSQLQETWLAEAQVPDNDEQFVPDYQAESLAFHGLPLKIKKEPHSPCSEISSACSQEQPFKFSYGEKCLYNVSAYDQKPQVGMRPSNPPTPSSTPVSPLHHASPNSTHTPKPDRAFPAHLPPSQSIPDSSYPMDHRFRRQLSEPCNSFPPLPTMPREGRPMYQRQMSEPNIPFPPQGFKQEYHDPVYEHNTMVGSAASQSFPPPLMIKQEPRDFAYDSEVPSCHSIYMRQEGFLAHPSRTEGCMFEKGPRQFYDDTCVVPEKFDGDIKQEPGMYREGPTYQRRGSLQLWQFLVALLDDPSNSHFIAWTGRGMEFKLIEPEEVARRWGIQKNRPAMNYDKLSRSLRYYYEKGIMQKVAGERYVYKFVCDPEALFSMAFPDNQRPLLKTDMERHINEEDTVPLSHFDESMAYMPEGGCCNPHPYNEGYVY
# Chain of ELF1 (P32519 whole entry): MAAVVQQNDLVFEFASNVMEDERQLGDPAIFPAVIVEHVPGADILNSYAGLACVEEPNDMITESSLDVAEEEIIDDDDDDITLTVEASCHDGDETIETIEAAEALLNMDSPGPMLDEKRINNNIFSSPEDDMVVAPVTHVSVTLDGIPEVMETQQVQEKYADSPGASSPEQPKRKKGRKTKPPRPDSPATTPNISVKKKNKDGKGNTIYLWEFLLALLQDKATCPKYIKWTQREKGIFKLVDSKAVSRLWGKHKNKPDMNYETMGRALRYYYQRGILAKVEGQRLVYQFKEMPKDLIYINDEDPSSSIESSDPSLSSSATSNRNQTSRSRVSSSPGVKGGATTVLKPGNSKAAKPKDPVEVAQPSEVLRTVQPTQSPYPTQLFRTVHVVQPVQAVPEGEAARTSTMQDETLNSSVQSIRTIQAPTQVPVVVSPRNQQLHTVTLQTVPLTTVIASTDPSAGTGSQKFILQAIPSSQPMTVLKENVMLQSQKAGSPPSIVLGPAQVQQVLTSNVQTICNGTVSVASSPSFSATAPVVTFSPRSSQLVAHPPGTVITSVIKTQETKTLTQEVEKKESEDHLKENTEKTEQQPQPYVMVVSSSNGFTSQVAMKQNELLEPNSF
# Chain of CRX (O43186 whole entry): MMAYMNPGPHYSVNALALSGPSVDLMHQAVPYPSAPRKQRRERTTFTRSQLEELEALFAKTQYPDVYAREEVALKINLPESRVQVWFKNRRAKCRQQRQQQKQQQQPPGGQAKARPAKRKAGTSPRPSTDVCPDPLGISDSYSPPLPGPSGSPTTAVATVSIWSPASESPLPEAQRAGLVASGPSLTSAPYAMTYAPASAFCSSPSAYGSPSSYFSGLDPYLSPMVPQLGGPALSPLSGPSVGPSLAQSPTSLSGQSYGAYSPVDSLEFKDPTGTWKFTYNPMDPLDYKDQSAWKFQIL
# Chain of HSF1 (Q00613 whole entry): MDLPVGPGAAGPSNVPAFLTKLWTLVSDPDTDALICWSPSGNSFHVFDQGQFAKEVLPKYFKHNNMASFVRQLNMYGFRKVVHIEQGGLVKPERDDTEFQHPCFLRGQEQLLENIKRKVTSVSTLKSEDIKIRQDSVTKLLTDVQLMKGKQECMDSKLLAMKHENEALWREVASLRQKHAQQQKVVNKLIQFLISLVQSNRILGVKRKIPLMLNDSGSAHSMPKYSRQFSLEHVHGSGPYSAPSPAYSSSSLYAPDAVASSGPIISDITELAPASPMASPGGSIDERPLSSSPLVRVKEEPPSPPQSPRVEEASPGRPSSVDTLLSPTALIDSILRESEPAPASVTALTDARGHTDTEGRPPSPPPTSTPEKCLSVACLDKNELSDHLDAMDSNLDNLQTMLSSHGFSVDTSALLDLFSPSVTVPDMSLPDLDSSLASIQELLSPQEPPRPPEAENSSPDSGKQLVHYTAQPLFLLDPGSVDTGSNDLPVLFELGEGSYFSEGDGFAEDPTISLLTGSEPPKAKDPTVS
sequence,measurement,setting,value
TTAGCT,binding signal,[1],"1.13 fold enrichment (6-mer frequency, TF over GST control)"
same,binding signal,[2],"1.21 fold enrichment (6-mer frequency, TF over GST control)"
same,binding signal,[3],"1.23 fold enrichment (6-mer frequency, TF over GST control)"
same,binding signal,[4],"1.15 fold enrichment (6-mer frequency, TF over GST control)"
same,binding signal,[5],"1.27 fold enrichment (6-mer frequency, TF over GST control)"
same,binding signal,[6],"1.2 fold enrichment (6-mer frequency, TF over GST control)"
same,binding signal,[7],"1.2 fold enrichment (6-mer frequency, TF over GST control)"
same,binding signal,[8],"1.19 fold enrichment (6-mer frequency, TF over GST control)"
same,binding signal,[9],"1.18 fold enrichment (6-mer frequency, TF over GST control)"
same,binding signal,[10],"1.2 fold enrichment (6-mer frequency, TF over GST control)"
same,binding signal,[11],"1.2 fold enrichment (6-mer frequency, TF over GST control)"
same,binding signal,[12],"1.82 fold enrichment (6-mer frequency, TF over GST control)"
same,binding signal,[13],"1.16 fold enrichment (6-mer frequency, TF over GST control)"
same,binding signal,[14],"1.28 fold enrichment (6-mer frequency, TF over GST control)"
same,binding signal,[15],"1.24 fold enrichment (6-mer frequency, TF over GST control)"
same,binding signal,[16],"1.28 fold enrichment (6-mer frequency, TF over GST control)"
same,binding signal,[17],"1.18 fold enrichment (6-mer frequency, TF over GST control)"
same,binding signal,[18],"2.63 fold enrichment (6-mer frequency, TF over GST control)"
same,binding signal,[19],"1.2 fold enrichment (6-mer frequency, TF over GST control)"

# Source: article PMC7862700, “An all-to-all approach to the identification of sequence-specific readers for epigenetic DNA modifications on cytosine”
